Results: PubChem BioAssay AID449768 (Vanderbilt High Throughput Screening Facility, 2010)
Hit rate of the full screen: of about 110,000 compounds, about 1,400 (1.3%) were called active. The sample holds actives, similar compounds and a random draw of the others, so the mix is not that of the screen. A number with no mark means an inactive call.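 How the source made its calls: active means Z score or B-score, a plate-position-corrected score, falls beyond the plate's 99.7% confidence bounds, in either direction; inactive means both scores lie inside the 99.7% bounds.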

Each compound was assayed against Sodium-dependent dopamine transporter (Homo sapiens) (UniProt Q01959) (assay: modulators of human DAT uptake with cocaine – cell-based, LLC-PK1 hDAT, [14C]-dopamine uptake, MLSMR, cocaine antagonist project, primary screen (AID 449768;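 further: scored against the spread of the other compound wells on the same plate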)). Details: LLC-PK1 hDAT cells, [14C]-dopamine uptake with cocaine IC80; at 10 µM; actives deviate in either direction.
Sodium-dependent dopamine transporter (Homo sapiens), sequence (Q01959 whole entry, looked up): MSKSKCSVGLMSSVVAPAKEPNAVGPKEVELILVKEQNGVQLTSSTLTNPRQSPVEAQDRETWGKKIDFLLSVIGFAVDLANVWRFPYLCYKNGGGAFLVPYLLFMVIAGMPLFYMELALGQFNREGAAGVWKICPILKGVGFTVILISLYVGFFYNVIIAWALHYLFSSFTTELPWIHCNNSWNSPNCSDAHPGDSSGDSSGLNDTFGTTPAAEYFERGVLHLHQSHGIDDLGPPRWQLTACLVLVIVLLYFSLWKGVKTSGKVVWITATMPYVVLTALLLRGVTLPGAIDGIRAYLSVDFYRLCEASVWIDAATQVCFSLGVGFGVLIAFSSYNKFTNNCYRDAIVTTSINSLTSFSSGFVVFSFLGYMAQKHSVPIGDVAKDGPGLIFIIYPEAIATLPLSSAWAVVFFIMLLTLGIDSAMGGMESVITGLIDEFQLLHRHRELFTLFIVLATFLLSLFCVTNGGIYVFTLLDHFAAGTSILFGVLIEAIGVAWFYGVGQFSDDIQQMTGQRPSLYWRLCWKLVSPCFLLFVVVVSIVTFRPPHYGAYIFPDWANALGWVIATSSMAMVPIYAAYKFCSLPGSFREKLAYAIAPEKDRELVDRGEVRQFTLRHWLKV

Structure (SMILES) | B-score
COC(=O)C1=C(c2ccccc2)C[C@@H]2CC[C@H]1N2C(=O)N1CCCCC1 | -0.0906
COC(=O)C1=C(c2cc3ccccc3o2)C[C@@H]2CC[C@H]1N2C(=O)NC1CCCCC1 | -0.718
O=C(COc1ccc2ccccc2c1)N1CCN(Cc2ccncc2)CC1 | -1.8 (active)
CC(C)c1ccc(OCC(=O)N2CCN(C)CC2)c(Br)c1 | -0.237
COc1ccccc1CN1CCN(C(=O)Cc2ccccc2)CC1 | 0.503
